In PubChem BioAssay (EPA / NIEHS):
Activity calls are given as the source filed them. The calls were made as follows: active = hit-call score of the fitted dose curve at least 0.9, where 1 is the maximum; inactive = score below 0.9.

Read-out: Cytochrome P450 (CYP2B6), CYP2B6 (gene 1555)
Assay: LTEA_HepaRG_CYP2B6: Life Technologies and Expression Analysis (LTEA) Assay for Cytochrome P450 (CYP2B6) using HepaRG (AID 2283481)
Conditions: mRNA level, 48 h; actives raise or lower the signal
Method: LTEA_HepaRG is a cell based, multiplexed-readout assay that uses HepaRG, a human liver cell line, with measurements taken at 48 hours after chemical dosing on a 96-well plate.LTEA_HepaRG_CYP2B6 is one of 102 assay component(s) measured in the LTEA HepaRG cell culture assay. It is a marker of NR mediated metabolism.Data from the assay component LTEA_HepaRG_CYP2B6 was analyzed into 1 endpoint. This assay endpoint, LTEA_HepaRG_CYP2B6, was analyzed with bidirectional fitting relative to DMSO as the negative control and baseline of activity. Using a type of inducible reporter, measures of mRNA induction for gain or loss-of-signal activity can be used to understand regulation of transcription factor activity. To generalize the intended target to other relatable targets, this assay endpoint is annotated to the cyp intended target family, where the subfamily is xenobiotic metabolism.
A total of 1060 chemcials from the ToxCast library were tested in eight-point concentration-response experiments. Cell culture and cytotoxicity assays were conducted at Thermo Fisher Scientific's Custom Services facility (Madison, WI). A single lot of human HepaRG cells (Thermo Fisher Scientific, Frederick, MD) was used for the cell culture experiments. 96-well format collagen type I coated plates of human HepaRG cells were prepared using established methods. Briefly, cryopreserved HepaRG cells were thawed, plated at a density of approximately 100,000 cells/well in HepaRG Thaw, Plate, and General Purpose media (HPRG770, Thermo Fisher Scientific), and incubated for 48 hours. 0.5% DMSO was selected as vehicle control to balance the requisite need of DMSO in HepaRG cultures to maintain differentiation (for example, baseline metabolism, proportions of hepatocytes vs. cholangiocytes), while enabling further hepatic receptor pathway activation (for example, PXR and CAR) in response to chemical exposure. 48 hours after plating, the culture medium was replaced with HepaRG Serum-Free Incudtion Media. Cells were exposed to each test chemical in duplicate and maintained in CO2 incubators for another 48 hours. Chemical plates were thawed to room temperature and 200x concentrations of treatment groups were prepared. 8-point conentration-reponse curves were made with the highest exposure at 100 uM, followed by half-log dilutions, all in 0.5% DMSO. Each test plate contained variouse controls, induction positive controls (1mM phenobarbital), cytotoxicity positive controls ([…] aflatoxin B1), vehicle controls (0.5% DMSO), and total lysis controls (0.5% DMSO). Cell morphology images were taken using an Essen IncuCyte FLR automated microscope, with six 96-well plates imaged in about 24 minutes. Images were captured and exported and JPEG files. Spent culture media was transfered to black-well plates for the LDH assay, and remaining media was sorted at -80 C for later use. Cells were treated with RLT buffer and frozen until shipped for gene expression analysis. Total RNA was isolated from the cell suspension in 75 uL of Buffer RLT (Qiagen, Germantown, MD 20874) by Quintiles/Expression Analysis (Durham, NC) using a custom isolation procedure. Total RNA from each plate well was transferred to a preamplification plate. Fluidigm's 96.96 Dynamic ArrayTM (Fluidigm, Amsterdam, the Netherlands) technology was used for gene expression analyses by quantitative reverse transcription polymerase chain reaction (qRT-PCR, performed by Quintiles/Expression Analysis, Durham, NC)89. Standard TaqManTM Assays (Applied Biosystems/ThermoFisher Scientific, Foster City, CA) were used to assess the expression of 93 genes selected based on their selectivity and sensitivity to important hepatic receptors known to be modulated by environmental chemicals; importance in human hepatocyte functionality; and hepatotoxicity. […]

| SMILES | outcome | AC50 |
| --- | --- | --- |
| CC(=O)OCC(COC(C)=O)OC(C)=O | inactive |  |
| CCC(C)N(C)C(=O)c1cc2ccccc2c(-c2ccccc2Cl)n1 (stereo not given) |  | 1.38 µM (active) |
| C/C=C/C=C/C(=O)O | inactive |  |
| CCOCCOCCO | inactive |  |
| COc1ccc(C(=O)Nc2nc3ccccc3c(NCc3ccccc3)c2C#N)cc1 | inactive |  |
| O=C1O[C@H]([C@H](O)CO)C(O)=C1O | inactive |  |
| CCCCOC(=O)CCCCC(=O)OCCCC | inactive |  |
| CC(C)NCC(O)c1ccc(O)c(O)c1 (stereo not given) |  | 0.132 µM (active) |
| CCCCC(CC)COP(=O)(OCC(CC)CCCC)OCC(CC)CCCC (stereo not given) |  | 8.38 µM (active) |
| CCCCC(CC)CO (stereo not given) | inactive |  |
| CC(=O)CC(c1ccccc1)c1c(O)c2ccccc2oc1=O (stereo not given) |  | 29.7 µM (active) |
| Oc1ccccc1O | inactive |  |
| CCCCc1nc2cccnc2n1Cc1ccc(-c2ccccc2-c2nnn[nH]2)cc1 |  | 10.4 µM (active) |
| CN(C)CCCN1c2ccccc2Sc2ccc(Cl)cc21 |  | 2.21 µM (active) |
| CC(C)(O)c1ccc(CNC(=O)c2cccnc2Oc2ccc(F)cc2)cc1 |  | 0.432 µM (active) |
| O=C(N[C@@H](c1ccccc1)[C@@H]1CCCCN1)c1cccc(C(F)(F)F)c1Cl |  | 32.7 µM (active) |
| C=CCCCCCCCCCCCC | inactive |  |
| CC(C)OC(=O)C(C)(C)Oc1ccc(C(=O)c2ccc(Cl)cc2)cc1 |  | 63.3 µM (active) |
| NC(=Nc1ccccc1)Nc1ccccc1 | inactive |  |
| C#CC(O)C(CC)CCCC (stereo not given) |  | 24.4 µM (active) |

| SMILES | outcome | AC50 |
| --- | --- | --- |
| CC(COCC(C)OC(=O)c1ccccc1)OC(=O)c1ccccc1 (stereo not given) | inactive |  |
| Cc1occc(=O)c1O | inactive |  |
| Cc1cc(Cc2ccc(N)c(C)c2)ccc1N |  | 0.823 µM (active) |
| OCC(O)CO |  | 22.6 µM (active) |
| CN(C)C(=O)NC1(c2ccccc2)CCN(CCC[C@]2(c3ccc(Cl)c(Cl)c3)CCCN(C(=O)c3ccccc3)C2)CC1 |  | 20 µM (active) |
| CCCCCCC(C=O)=Cc1ccccc1 |  | 15.9 µM (active) |
| O=C(O)CC(O)(CC(=O)O)C(=O)O | inactive |  |
| CCCCCCCCCCCCCCCCO |  | 13.1 µM (active) |
| O=Cc1ccccc1C=O |  | 23.3 µM (active) |
| CCCCCCC(CCCCCCCCCCC(=O)OCC(COC(C)=O)OC(C)=O)OC(C)=O (stereo not given) | inactive |  |
| COC(=O)[C@H]1[C@H]2C[C@@H]3c4[nH]c5cc(OC)ccc5c4CCN3C[C@H]2C[C@@H](OC(=O)c2cc(OC)c(OC)c(OC)c2)[C@@H]1OC |  | 61.7 µM (active) |
| O=C1OC(c2ccc(O)cc2)(c2ccc(O)cc2)c2ccccc21 |  | 84.7 µM (active) |
| Cc1cn([C@H]2C=C[C@@H](CO)O2)c(=O)[nH]c1=O |  | 10.3 µM (active) |
| CCCCC(CC)COC(=O)CCCCCCCC(=O)OCC(CC)CCCC (stereo not given) |  | 30.9 µM (active) |
| CCCCCCCC(=O)OC | inactive |  |
| CC(C)c1cccc(C(C)C)c1 | inactive |  |
| CN(C)CCCN(C)CCCN(C)C | inactive |  |
| O=[Si]=O |  | 0.099 µM (active) |
| CC(=O)O | inactive |  |
| CC(N)=O | inactive |  |
